The supplement of paper PMC12632987
In all, about 4,500 sequences were measured (“median log2 fold change of GCK-ALFA target abundance (FLAG IP / Myc IP barcode read proportion)”: median about 0.078, lowest 2% from about -0.6 on). This excerpt belongs to a sample that is enriched for the lowest values.

B1: GBRAP_35_5545 (protein)
chain: DFDEETVEMLLNTMEDIVLALPDVSPEEKLILARHLIDLAEKAIEEKPKNVELLKRGIEVLERAIEIVKASDLPEEEREELIERLEEVKEKFEKLLKENE
B2: GBRAP_35_5547 (protein)
chain: DPETETVEMLLNTMEDIVLALPDVSPEDLETLTKHLIDLANLAIEEKPKNKELLERLIKALEEAIKIVEASDLPEEVKAELLKELEKARKEAEKLLEKVK
B3: GBRAP_35_5544 (protein)
chain: MEEEETVEMLLNTMEDIVLALPDVSPEEQLILTKHLIKLAKLAIEEKPKNKELLKRGIEALKEAIKIVKESDLPEEEKEKLLKELEEAKEKFEKLLKKVE
B4: GBRAP_128_3307 (protein)
chain: MDEELLEEARELIERLKEADEEEAAELVREIAELLEKATPEEREEIAELFEEALKELSAEKLDVVADTLRELIPKATPETANVLADLQVEALNLAEEKEE
B5: GBRAP_160_4379 (protein)
chain: SEELKELKEEVKKLKEEFKEEAKDLSTAEVRTLAIGVLSEIAALVWSNEAVSEETKDKIMKIIDDAIAKIRANADASPEEIVAIVTEAFDKIIELIEKEE
B6: GBRAP_125_3112 (protein)
chain: NMEEILEALRIILKALGFDEEEIEEAVRLAREYGIKGTMIAAALALGWEEVAELLEKLSEEEVKEALLRTAEKIKENPELTPEEVKELLKEVLKEILEKK
B7: GBRAP_11_2866 (protein)
chain: NKEKLKEIAELLEKLIEVLERLLEEGVDNEELREEALKLAKEILELVKKYSDEADVKLAEYALELLEKAEEDPANAEQYVQEALAFARVLLGNVLLRIDE
B8: GBRAP_52_6101 (protein)
chain: AAAEAEALVERLLALVRAGREAEARAEAAALAAEMDEARLRVLTEALAARARAAAPEDLDAVWRLAELLADELEAAGWPDVLVDDLLAATAAALYERELA
B9: GBRAP_128_3576 (protein)
chain: SDEEILEKAKELIKKIIESDVEEAKKYAEELAKLLKEADPETREKIVELILEALPKLSVEKLEVLADVFREQRPKADPETANLLAEIEVEALNEAVEKEE
B10: GBRAP_166_4948 (protein)
chain: SLEEVIEETREFIRELAERMKTLNDEERLDALIEIAERLEEARKAGVSEEDLLELVREALELVKEAGGSVEQFVGALDMFVDLDEEELDKVAEIAEEVKA
B11: GBRAP_137_3672 (protein)
chain: MIDAKIEIEDGLAYAELTYKGSLEEAKKAAEIAEEIAGKIPGIAISTKVDEDGTLTIDLGGTLEQIMKFLKELAKALNVTINVTIKDLDTGETTKETIKA
B12: GBRAP_160_4310 (protein)
chain: KEELEALKKEVKEIFEEAKKLIEGETKEQQKAIVKVALGEVILLAFESPAITEEAEEKIAEIADEAIATLDANPDLTTEEIKKLLEEAEKKILELIEKLK
B13: GBRAP_74_6571 (protein)
chain: MEKYTKEMKAAAAAGDVKKAIKIVEEMIEKGIKKVSAEFLNALATIAEKHLPKATPEEQERFIDAASELVDLVLESEQDEETYKALNKLITALYEAELAR
B14: GBRAP_57_6475 (protein)
chain: MERLKAVEEAAERALALIDARAPREEILAAVRELAELLSEETLRDVLLIADPEAPEDLSKEEAIARLVALAAAYLDAGDYDGLRRLVELMLGTAEMDFEE
B15: GBRAP_39_5697 (protein)
chain: EREEEAEDTFSYLEAIGAKYQVEEKISLEEARERTRELAERFIKEHPEIAEVLKELLELAEKAGDLAILALLGLLLRAEEGTPLEEIKKDAELLIEYLKS
B16: GBRAP_125_2965 (protein)
chain: SEEEALEALAIIAKALGFDEDEVEEAVELARRFGLKKTLIALFLAEGYEEVADLVEKLTEEEAREVAKKLAEEIKKNPELTPEEVVELAKKLFEEVIAKK
B17: GBRAP_80_6822 (protein)
chain: MEEELEANLKALEAVDPEIAKIVREIVEIARELGVPLETLVRLAKAILELAKVDKEKARELAEELLEELREEREEGDREGALAELVDAESEALLEVEELE
B18: GBRAP_184_5158 (protein)
chain: KVLERTIEADNLEELKKKLKEIKEEAAKTKADLIVVLNLKELTKEMLETALSTLGEIKKEGLAPSITLLIENEMNDEQIDFALKLADEAGVTLVVAIPDE
B19: GBRAP_160_4463 (protein)
chain: KEEVKEAVEELRERVEEVLEDSENMSPEQILLAVAVEVGSSLLEWEEEGKISDEQAEILAKAIDELLRLAKEEKNASPEEAKKRAREIVEKAAKEILAAA

These binders were tested against GABARAP, O95166 (assay: median log2 fold change of GCK-ALFA target abundance (FLAG IP / Myc IP barcode read proportion) (log2 ratio); each designed protein is fused to an ALFA-tag nanobody in HEK293 cells to bring the named protein to FLAG-tagged glucokinase (GCK); Myc marks an untargeted standard; higher = target protein stabilised (more abundant)). Settings: target protein: 3xFLAG-MCP-GCK-ALFA reporter; HEK293 landing pad (RPLP).
Sequence of GABARAP, O95166 (O95166 whole entry, the tested form may be a part): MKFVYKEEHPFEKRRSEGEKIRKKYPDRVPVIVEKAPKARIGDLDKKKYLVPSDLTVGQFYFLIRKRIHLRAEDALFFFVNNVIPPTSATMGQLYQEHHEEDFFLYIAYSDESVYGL
Protocol: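 LABEL-seq trans screen in HEK293 landing-pad cells. Each de novo designed 100-aa effector handle, binding the indicated effector (E3 ligase, DUB or autophagy protein), is fused to a constant NbALFA target handle and induced with 2 ug/mL doxycycline. A FLAG-MCP-GCK-ALFA target and a Myc-MCP standard reporter were transfected, and after 48 h circRNA barcodes were recovered by anti-FLAG and anti-Myc IP and sequenced. The value is the median across barcodes (at least 3 per design) of log2(FLAG/Myc read-proportion ratio), with the two transfection replicates pooled. Negative values mean degradation and positive values mean stabilisation of the target.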

Row | Binder | median log2 fold change
1 | B1 | 0.127
2 | B2 | 0.0216
3 | B3 | -0.612
4 | B4 | 0.0926
5 | B5 | 0.234
6 | B6 | -0.66
7 | B7 | -0.0773
8 | B8 | -0.279
9 | B9 | 0.00207
10 | B10 | 0.0139
11 | B11 | 0.117
12 | B12 | -0.615
13 | B13 | -0.298
14 | B14 | 0.257
15 | B15 | 0.186
16 | B16 | -0.872
17 | B17 | -0.574
18 | B18 | -0.0197
19 | B19 | -0.697
